# RE007 growth inh: qHTS Assay for Inhibitors of the HIV-1 protein Vpr; S. pombe RE007 Vpr strain, BacTiter-Glo ATP luminescence, 24 h; Potency, µM (titrated, usually from 92.2 µM), inactives show at the top dose activity change, negative = less growth, hits mostly inhibitors; 0.21% of 360,000 active; AID 651644, 2012; active = well fitted falling curve with a large enough effect; inconclusive = small, poorly fitted or top-dose-only effect; inactive = no such curve, though single readings can be large or run the other way; note: % is set by controls: 0 for no effect and ±100 for the full control effect; nearly all actives have a fitted effect of over 50% in size
#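 Fission yeast strain RE007, carrying one chromosomally integrated HIV-1 vpr copy, was seeded at OD 0.01 in PMG+AL medium with 23 nL pinned compound. After 24 h at 30 °C and 99% humidity, viability was read by BacTiter-Glo luminescence.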
# NS1 inh: qHTS Assay for Inhibitors of Influenza NS1 Protein Function; 0.4% of 270,000 active; AID 2326, 2010; Potency, µM (series often up to 46.1 µM), without a hit: top-dose activity, positive = more growth; note: actives are rising curves; nearly all actives have a fitted effect of over 50% in size
#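 Recovery from NS1-induced slow growth read by OD600 in budding yeast switched to galactose assay medium (pH 6.0, -URA) at 1:100 dilution. Compound 23 nl per well; the matching strain lacking NS1 serves as control.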
# SARS PLP yeast: qHTS of Yeast-based Assay for SARS-CoV PLP; S. cerevisiae expressing SARS-CoV PLpro, growth rescue; Potency, µM (series often up to 32.9 µM), for the others: top-dose activity, positive = growth rescue, usual class: activators; 0.19% of 330,000 active; AID 485353, 2010; note: 0% is about no effect; nearly all actives have a fitted effect of over 55% in size
# Pf growth 96h: Primary qHTS for delayed death inhibitors of the malarial parasite plastid, 96 hour incubation | 6.9% of 320,000 active | Potency, µM (titrated, usually from 28.7 µM), inactives show at the highest dose activity change, negative = inhibition, usual class: inhibitors | P. falciparum luciferase reporter growth, 96 h | AID 504834, 2011; active = well fitted inhibition curve with a large enough effect; inconclusive = small, poorly fitted or top-dose-only effect, or another doubt; inactive = no such curve, though single readings can be large or run the other way; note: % is set by controls: 0 for no effect and ±100 for the full control effect
#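 Two-generation exposure (96 h) targets delayed-death phenotype. Reporter parasites carrying integrated firefly luciferase, in red cells at 2% hematocrit and 0.05% parasitemia final, kept at 37 C, 5% CO2; luminescence loss indicates inhibition.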
# Pf growth 48h: Primary qHTS for delayed death inhibitors of the malarial parasite plastid, 48 hour incubation. AID 504832, 2011. Potency, µM (series often up to 28.7 µM), for inactives: at the top dose activity change, negative = inhibition, hits mostly inhibitors. P. falciparum luciferase growth in erythrocytes, 48 h. 5.9% of 310,000 active; active = well fitted inhibition curve with a large enough effect; inconclusive = small, poorly fitted or top-dose-only effect, or another doubt; inactive = no such curve, though single readings can be large or run the other way; note: % is set by controls: 0 for no effect and ±100 for the full control effect
#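 Read-out is firefly luciferase luminescence from an integrated reporter in P. falciparum, so falling signal marks reduced parasite growth. Infected erythrocytes were at 2% hematocrit and 0.1% parasitemia (final) in Albumax-supplemented RPMI 1640.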
# * marks the source's active call; other numbers are inactive results; ? = inconclusive; . = not tested or not shown; [ ] = another dose, or the depositor's remark. A selection: hits, their analogues and other compounds. The true share with any hit is near 9.5%. Unless noted, calls come from the whole dose curve. Potency is the fitted concentration of half-maximal effect.
SMILES,RE007 growth inh,NS1 inh,SARS PLP yeast,Pf growth 96h,Pf growth 48h
CC(=O)Nc1ccc(NC(=O)COC(=O)[C@@H]2CCCN2C(=O)c2cccs2)cc1,6.2%,.,3.6%,.,.
COc1ccc(NC(=O)c2ccc(-c3ccc(-c4noc(C)n4)cc3C)cc2)cc1N1CCN(C)CC1,-14.2%,-16.6%,.,2.62µM*,3.29µM*
CCN(CC)S(=O)(=O)c1ccc(N2CCN(C)CC2)c(NC(=O)COc2ccc(F)cc2Cl)c1,-0.1%,.,7.2%,?,10.4µM*
COc1cc2c(cc1OC)C(c1ccc(Cl)cc1)CC(=O)N2 (stereo not given),-6.3%,2.0%,-4.5%,?,-9.4%
CC(Cc1c[nH]c2ccccc12)C(=O)NCc1ccco1 (stereo not given),-3.6%,4.4%,1.0%,-13.7%,.
CC(=O)c1cccc(NC(=O)C2CCN(S(=O)(=O)c3ccc(C)cc3)CC2)c1,1.3%,-18.5%,-17.1%,?,-5.6%
CC1(C)CC(=O)C(C=Nc2ccccc2)=C(O)C1,20µM*,2.2%,8.5%,1.6%,25.5%
Cc1ccc(C)c(C(=O)Nc2cc(C)nn2-c2nc(C)cc(C)n2)c1,-0.3%,.,-0.6%,?,13.1µM*
Nc1c2c(nc3cccc(Cl)c13)N(c1ccccc1)CC2,-5.8%,-1.3%,-0.5%,7.38µM*,17.4%
Cc1ccc(C(CNS(=O)(=O)c2cc(F)ccc2F)N2CCN(C)CC2)cc1 (stereo not given),-13.2%,.,-3.8%,-2.1%,?
CCCCCN(C(=O)CCC(=O)OCc1cccc(Br)c1)c1c(N)n(CCCC)c(=O)[nH]c1=O,-10.5%,.,4.5%,?,?
Cc1cc(C)nc(NC(=O)c2cc(-c3ccc(C)s3)nc3ccccc23)c1,-22.8%,?,-0.5%,-83.4%,?
COc1cccc(-n2nnc3c(=O)n(CC(=O)NC4CCCC4)cnc32)c1,5.1%,-0.8%,4.9%,0.329µM*,2.7%
c1cc(CCN2CCCCC2)ccn1,.,0.3%,.,.,.
C/C(=N\Nc1ccccc1)c1c(O)n(-c2ccccc2)c(=O)[nH]c1=O,119.6%,4.0%,-0.2%,?,9.6%
N#Cc1nc(-c2ccc(OCc3ccc(Cl)cc3)cc2)oc1N1CCOCC1,0.3%,-3.6%,?,10.4µM*,23.1%
C/C(=N\O)c1cccc(Br)c1,-1.1%,3.8%,0.7%,-4.0%,?
CC(C)Oc1ccc(S(=O)(=O)N2CCOCC2)cc1NC(=O)CC1CCCC1,10.2%,.,4.9%,8.28µM*,9.28µM*
Cc1ccc(S(=O)(=O)N(C)C)cc1NC(=O)Cn1c(CN2CCOCC2)nc2ccccc2c1=O,-6.0%,-1.5%,3.0%,-20.0%,14.7µM*
O=C(NCc1ccc2c(c1)OCO2)c1ccc(COc2cc(Cl)ccc2Cl)o1,1.3%,-5.8%,-10.2%,6.57µM*,.
Cc1onc(-c2ccccc2)c1C(=O)Nc1ccccc1N1CCOCC1,0.5%,0.9%,1.0%,.,?
CCCCCCCCCCCCCCCCN,.,.,.,-13.0%,1.0%
C=C(C)CNC(=S)N1CCN(C(c2ccccc2)c2ccccc2)CC1,2.7%,.,-1.1%,0.4%,?
CC(=O)c1c(C)[nH]c(C(=O)OCC(=O)Nc2cccc(S(=O)(=O)N3CCCC3)c2)c1C,-0.6%,16.0%,-5.6%,0.828µM*,5.86µM*
CCOC(=O)c1sc(NC(=O)CN2C(=O)NC3(CC(C)CC(C)(C)C3)C2=O)c(C(=O)OCC)c1C (stereo not given),32.1%,11.8%,16.6%,2.08µM*,8.28µM*
Cc1ccc2nc(COC(=O)c3cccnc3Cl)cc(=O)n2c1,5.6%,.,.,.,.
CCOc1ccc(CCNC(=O)CSc2n[nH]c(N)n2)cc1OCC,5.4%,18.1%,7.3%,9.7%,3.2%
Cc1ccc(C)c(NC(=S)N/N=C2/CCCCc3ccccc32)c1,-13.3%,-11.5%,?,4.15µM*,8.28µM*
N#CC1=C(N)C(C#N)(C#N)C(c2cccnc2)C2CC(c3ccccc3)CC=C12 (stereo not given),-14.2%,28.0%,-22.6%,11.7µM*,?
CCOc1ccc(N(CC(=O)NCc2ccc(Cl)cc2)S(=O)(=O)c2c(C)noc2C)cc1,-7.4%,-2.2%,-2.8%,-3.2%,-26.4%

# Screening results deposited in PubChem BioAssay by National Center for Advancing Translational Sciences (NCATS).
